For eight compounds, growth results are on record in PubChem BioAssay (NCI).

The panel holds about 83,000 compounds, 20% with a hit somewhere; the sample as a whole holds those more often.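 Treatment: one concentration, 48 hours, 96-well format. Scoring: percent growth, with anything below 10 considered active.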 Unmarked numbers belong to inactive results. Calls of active or inactive are those of the source.

Assay in all cases: NCI-60 one-dose screen, 48 h (100 = growth as untreated, 0 = no growth, -100 = all killed)
What all share (conditions): 10 µM unless noted

The test system of test [1] is HCT-15 colon.
The subject of test [2] is HT29 colon.
Test [3] relates to SNB-75 CNS.
The test system of test [4] is SNB-19 CNS.
Test [5] concerns U251 CNS.
The subject of test [6] is PC-3 prostate.
Test [7] deals with SK-MEL-5 melanoma.
Test [8] relates to LOX IMVI melanoma.
Test [9] deals with SK-MEL-28 melanoma.
For test [10], the system named is SK-MEL-2 melanoma.
Test [11] relates to EKVX NSCLC.
For test [12], the system named is SN12C renal.
Test [13] relates to UO-31 renal.
In test [14] the test system is TK-10 renal.
In test [15] the test system is A498 renal.
In test [16] the test system is CCRF-CEM leukemia.
In test [17] the test system is MOLT-4 leukemia.
For test [18], the system named is UACC-62 melanoma.
The subject of test [19] is ACHN renal.
The subject of test [20] is CAKI-1 renal.

Turning to `CCN(CC)CC(=O)Nc1cccc(C(=O)OC(C)C)c1`, the growth in test [1] was 93.9%; in [2], 81.5%; in [3] it was 107%; in test [4], 106%; in test [5], 100%; in test [6], 80.8%. For the same compound, the growth is 107% in test [7]; 96.2% in test [8]; 102% in [9]; 81.9% in [10]; 96.4% in test [11]; 107% in test [12]. Further, the growth in [13] is 89.7%; in test [14] it was 87.5%; in test [15] it was 140%; in test [16], 86.6%; in test [17], 96.2%.
`COc1ccc(OC)c(C(=O)Nc2cccc(-c3cc(=O)c4ccccc4o3)c2)c1`: the growth in test [1] is 93.4%; in test [2], 91.3%; in test [3] it was 64.4%; in [4], 70.7%; in test [5], 93.8%; in [6] it was 92.8%. Further, the growth in test [18] is 87.1%; in test [8] it was 97.4%; in test [9], 104%; in [10] it was 98.2%; in test [11], 90.5%; in test [12], 82.6%. In addition, the growth in test [13] is 95.2%; in test [14] it was 88%; in [19] it was 84.7%; in test [20], 79.4%; in test [15] it was 92.4%; in [16], 86.5%. For the same compound, the growth in test [17] was 86.3%.
With `CCCCCOC(=O)c1cccc(NC(=O)CN(CC)CC)c1`, the growth in [1] is 107%; in [2], 79.6%; in [3] it was 103%; in test [4], 106%; in test [5], 103%; in [6], 77.1%. Also, the growth was 105% in test [7]; 101% in test [8]; 108% in [9]; 70.7% in test [10]; 100% in test [11]; 106% in test [12]. Besides, the growth in [13] is 89.2%; in test [14], 82.9%; in test [15] it was 113%; in test [17] it was 87.5%.
As for `C=C1C(=O)O[C@H]2[C@H]1CC/C(COC(=O)/C=C\C(=O)NCc1ccc(Cn3c(=O)sn(CCCC)c3=O)cc1)=C\CC[C@@]1(C)O[C@@H]21`, the growth was -29.8% (active) in test [1]; -22.2% (active) in [2]; -63.6% (active) in [3]; 20.5% in test [4]; -64.3% (active) in test [5]; -59.7% (active) in test [6]. The growth is -97.4% (active) in test [18]; -83.5% (active) in test [8]; -92.1% (active) in test [9]; -54.2% (active) in [10]; -48% (active) in test [11]; -93% (active) in test [12]. Also, the growth in test [13] was -100% (active); in test [14] it was -76.9% (active); in [19] it was -100% (active); in [20], -78.8% (active); in [15], 11.2%; in test [16] it was -26.1% (active). In addition, the growth in test [17] is -17.4% (active).
Take `COc1ccc(-c2cn(-c3cccc(C(=O)/C=C/c4cc(OC)c(OC)c(OC)c4)c3)c(=O)[nH]2)cc1`: the growth in test [1] was 3.15% (active); in test [2] it was -67.1% (active); in [3], 49.6%; in [4], 34.2%; in test [5] it was -51.8% (active); in [6] it was 20.6%. Moreover, the growth was -54% (active) in [7]; -68% (active) in [8]; -33.9% (active) in [9]; -21.5% (active) in [10]; 6.73% (active) in test [11]; -33.9% (active) in test [13]. The growth in test [14] was 60.8%; in test [19], -49.9% (active); in test [20] it was -12.1% (active); in [15], 62.8%; in [16], 6.11% (active); in test [17], 3.77% (active).
As to `CCCCCCCCCCCCCCCCCC1=NCCN1C(=O)OCCO`, the growth in test [1] was -8.42% (active); in test [2] it was -47.6% (active); in test [3] it was 45.1%; in [4], 75.9%; in test [5], -46% (active); in [6], 28.4%. Besides, the growth in test [7] was 80.3%; in [8], 27.8%; in test [9] it was 61.3%; in [10] it was 76.8%; in [11], 83.4%; in [12], 32.7%. Further, the growth in test [13] was 29.5%; in test [14] it was -65.4% (active); in test [19], 38.4%; in [15] it was 89.1%; in test [16], -2.98% (active); in test [17] it was 8.42% (active).
For the compound `O=C(Oc1ccc([N+](=O)[O-])cc1)c1ccc(CBr)cc1`, the growth in test [1] was 76.9%; in test [2] it was 92.3%; in test [3], 89.2%; in test [4], 91.5%; in [5], 82.4%; in test [6], 87%. Also, the growth in test [7] was 95.2%; in test [8] it was 67.2%; in test [9], 104%; in test [10], 101%; in test [11], 103%; in [12], 89.9%. The growth in test [13] is 83.3%; in test [14] it was 99.3%; in test [19] it was 95.2%; in test [20], 86.2%; in test [15], 86.5%; in test [16] it was 68.7%. Moreover, in test [17], the growth was 82.7%.
Consider `Cc1nc(Nc2ccc(NC(=S)Nc3ccccc3)cc2)c2ccccc2n1`, for which the growth in [1] was 101%; in test [2], 107%; in test [3] it was 104%; in [4], 105%; in test [5] it was 101%; in test [6] it was 99.2%. Further, the growth in [18] is 95.1%; in test [8], 97.9%; in [9], 108%; in [10] it was 111%; in [11] it was 95.6%; in test [12], 101%. The growth in test [13] was 85.7%; in test [14] it was 131%; in test [19], 102%; in [20], 91.3%; in test [15], 100%; in test [16], 93.1%. The growth in test [17] was 85.6%.
